# TRb-SRC2 inh = inhibitors of human thyroid hormone receptor beta-SRC2 interaction; P10828; TRbeta-SRC2 peptide binding, fluorescence polarization; receptor liganded with 1 µM T3; Potency, µM (top dose mostly 106 µM), for the others: at the top dose activity change, negative = inhibition, hits mostly inhibitors; 0.065% of 280,000 active; active = well fitted inhibition curve with a large enough effect; inconclusive = small, poorly fitted or top-dose-only effect, or effect the other way;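 note: plate controls were bound peptide for no effect and peptide without receptor for full effect; nearly all actives have a fitted effect of over 50% in size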
# Target sequence (P10828 whole entry, looked up): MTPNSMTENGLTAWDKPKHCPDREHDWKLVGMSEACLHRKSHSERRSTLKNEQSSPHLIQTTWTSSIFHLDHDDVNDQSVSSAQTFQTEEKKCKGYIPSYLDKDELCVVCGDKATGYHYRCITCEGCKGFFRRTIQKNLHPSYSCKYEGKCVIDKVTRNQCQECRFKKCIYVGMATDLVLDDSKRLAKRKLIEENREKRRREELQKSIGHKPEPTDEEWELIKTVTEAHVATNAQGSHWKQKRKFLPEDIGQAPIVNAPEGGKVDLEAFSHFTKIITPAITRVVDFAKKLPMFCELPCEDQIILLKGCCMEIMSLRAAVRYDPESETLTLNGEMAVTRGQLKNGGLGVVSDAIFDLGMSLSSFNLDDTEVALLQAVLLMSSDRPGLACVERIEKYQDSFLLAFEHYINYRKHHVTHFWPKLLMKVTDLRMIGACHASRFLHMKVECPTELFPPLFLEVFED
#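 Human TRb LBD (0.6 uM) plus Texas Red-labeled SRC2 peptide (20 nM), 1uM T3, 5% DMSO, 5 hr at ambient temperature. Decreased polarization (555/632 nm) flags inhibition; data normalized to free and bound peptide controls.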
# ERG-DNA inh = inhibitors of human ERG Ets domain-DNA interaction | 0.028% of 370,000 active | P11308 | AID 624246 | fluorescence polarization, His-ERG Ets domain / labelled DNA | Potency, µM (series often up to 76.9 µM), inactives show at the highest dose FP activity, negative = inhibition, actives largely listed as inhibitors; active = well fitted inhibition curve with a large enough effect in the polarisation, with a control signal flat; inconclusive = small, poorly fitted or top-dose-only effect, or effect the other way, or a change in a side signal; inactive = no such curve, though single readings can be large or run the other way; the % refers to the polarisation;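 note: polarization taken with two DNA probes labelled with fluorescein and Texas red; % of control where 0% means no effect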
#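 His-tagged ERG Ets domain (1 uM in the protein solution; 300mM KCl, 50mM Tris-HCl, 1mM EDTA, 1mM DTT, pH 7.5) received compound, then a probe mix of 5 nM fluorescein-DNA and 100nM Texas-615-DNA. Fluorescence polarization was read for both dyes.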
# TexasRed fluor = alters Texas Red total fluorescence, flagging assay interference. TRb/SRC2 Texas Red total fluorescence interference. Potency, µM (titrated, usually from 106 µM), without a hit: at the highest dose fluorescence change, negative = quenching. 0.29% of 280,000 active; active = well fitted curve in either direction with a large enough effect; inconclusive = small, poorly fitted or top-dose-only effect; note: % is set by controls: 0 for no effect and ±100 for the full control effect
#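 Human TRb ligand-binding domain at 0.6 uM with 20 nM Texas Red SRC2 peptide in Tris buffer containing 1 uM T3 and 5% DMSO, incubated with compound 5 h at ambient temperature. Total fluorescence (555/632 nm) calculated as parallel + 2 × perpendicular.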
# The depositor's hits bear a star; i = inactive; ? = inconclusive; · = no result shown; ! = not active in a repeat; [ ] = dose if it differs, or a comment. The entries come from a sample that favours hits as a whole. Potency is the fitted concentration of half-maximal effect.
SMILES,TRb-SRC2 inh,ERG-DNA inh,TexasRed fluor
COc1ccc(NC(=O)CC(C)S(=O)(=O)c2cc3c(cc2C)NC(=O)CO3)cc1OC (stereo not given),-3%,-5%,?
Cc1ccccc1NS(=O)(=O)c1ccc(OCC(=O)N2CCCC2)cc1,0%,-7%,-3%
COc1ccc(C)cc1NC(=O)CC(=O)Nc1ccc2nc3n(c(=O)c2c1)CCCCC3,3%,-1%,0%
Cc1cc(C)cc(NC(=O)CN(C)S(=O)(=O)c2ccc3[nH]c4c(c3c2)CCCC4)c1,4%,6%,1%
COc1ccc(CCNC(=O)c2csc3c2CCCCC3)c(OC)c1,-7%,-3%,20µM*[quencher]
COc1ccccc1-n1c(=O)c(C#N)c(-c2ccc([N+](=O)[O-])cc2)c2cc(C(=O)c3cc(F)ccc3O)cnc21,-1%,11µM*,1%
CCOC(=O)c1c(S(=O)(=O)NCC(=O)N2CCN(c3ccc(F)cc3)CC2)c(C)n(C)c1C,·,6%,·
Cc1cc(O)c2c(c1O)C(=O)c1c(O)cc(C)c(O)c1C2=O,-6%,·,11%
CCOc1ccc(C2c3c(oc4ccc(C)cc4c3=O)C(=O)N2CCCN(C)C)cc1 (stereo not given),0%,-15%,3%
Cc1cc(C)c2c(CC(=O)NCCc3ccccc3)coc2c1,-9%,-4%,-1%
CCOC(=O)N1CCN(Cc2nc3cc(NC(=O)c4ccccc4[N+](=O)[O-])ccc3n2C(C)C)CC1,?,2%,8.9µM*[quencher]
COc1ccc(-n2nnnc2SCC(=O)c2ccc(O)c(O)c2)cc1,5%,-3%,-2%
Cc1cc(C)c2c(CC(=O)N(Cc3ccc(N(C)C)cc3)Cc3ccco3)coc2c1,-8%,-2%,?
COc1ccccc1N(CC(=O)NCCSc1ccccc1)S(=O)(=O)c1ccc(C)cc1,12%,2%,-4%
CC(=O)O[C@H]1C2=CO[C@H](C)[C@H]3[C@H]4C5=C([C@H](O)[C@H]6O[C@@H]6C5=O)[C@H](O[C@H]4C)[C@@]23C(=O)[C@H]2O[C@@H]21,1%[11.2 µM],·,-2%[11.2 µM]
CCN(CC)c1ccc(NC(=O)C(NS(=O)(=O)c2cccs2)C(C)C)c(C)c1 (stereo not given),-18%[53 µM],7%,4.5µM*[quencher]
Cc1cccc(C)c1NC(=O)CN(C)S(=O)(=O)c1ccc2[nH]c3c(c2c1)CCCC3,-8%,-8%,22µM*[quencher]
N[C@@H]1[C@@H](O)[C@H](O)[C@@H](CO)O[C@H]1O,0%[201 µM],·,-1%[201 µM]
O=C1N(Cc2cccnc2)C[C@@H]2C[C@@H](c3ccc(C(F)(F)F)cc3)N3CCC[C@@]123,-10%,-5%,-1%
Cc1cc(O)c(C=O)c(O)c1C(=O)O,-5%,·,0%
Cc1nn(CC(=O)N2CCN(c3ccccc3)CC2)c(=O)c2cc3sccc3n12,1%,2%,6%
COc1ccc(C)cc1NC(=O)N(C(C)C)C1CCN(C(C)=O)CC1,-6%,3%,-1%
Cc1cc(O)c(C=O)c2c1C(=O)Oc1c(COC(=O)/C=C/C(=O)O)c(O)c(C(=O)O)c(C)c1O2,?,·,7.1µM*[quencher]
CCCCC(=O)OCC(=O)[C@]1(O)Cc2c(O)c3c(c(O)c2[C@H](OC2CC(NC(=O)C(F)(F)F)C(O)C(C)O2)C1)C(=O)c1c(OC)cccc1C3=O (stereo not given in full),2%,·,?
CCCN(CCC)CCNC(=O)c1nn(C)c2c1CS(=O)(=O)c1ccccc1-2,1%,3%,8%
SMILES,TRb-SRC2 inh,ERG-DNA inh,TexasRed fluor
CCCS(=O)(=O)N1CC(=O)N(c2ccc(Cl)cc2C)C(C)(C(=O)NC2CCCC2)C1 (stereo not given),-5%,-6%,28µM*[quencher]
Cc1ccc(C)c(N2CCN(c3ncnc4c3nc3n4CCCC3)CC2)c1,-7%,-7%,20µM*[quencher]
Oc1cc2c(cc1O)[C@H]1c3ccc(O)c(O)c3OC[C@@]1(O)C2,1%,-15%,-2%
Cc1ccc(NC(=O)Nc2nnc(N3CCCCC3)s2)c(C)c1,-2%,3%,-1%
COc1cc(/C=N/N2C(=O)C3C4c5ccccc5C(c5ccccc54)C3C2=O)ccc1O (stereo not given),-34%[53 µM],5%,0.89µM*[quencher]
COc1cccc(NC(=O)C2CCCN(c3ncnc4onc(-c5ccc(F)cc5)c34)C2)c1 (stereo not given),1%,-1%,2%
CCC(C(=O)N1CCN(c2ccccc2)CC1)n1nc(C)c2sc3ccccc3c2c1=O (stereo not given),-6%,-7%,0%
CCc1cccc(-n2nnc(-c3nsc(NC(=O)c4cccc(OC)c4)n3)c2C)c1,-1%,-6%,-1%
Clc1cccc(-n2ncc3c(NCCCn4ccnc4)ncnc32)c1,1%,-5%,-1%
Cc1cc2nc3c(=O)[nH]c(=O)nc-3n(CC(O)C(O)C(O)CO)c2cc1C (stereo not given),-1%,·,-4%
C[C@]12C[C@@](C)(C=C1/C=C/c1ccccc1)C(=O)C[C@H]2c1ccccc1,6%,·,0%
C=C[Si](OCCOC)(OCCOC)OCCOC,-3%[201 µM],·,-2%[201 µM]
N#C/C(=C\c1ccc(OCc2ccc(Cl)cc2Cl)cc1)c1nc2ccccc2[nH]1,-26%[53 µM],-1%,282µM*[quencher]
Cc1ccc(OCC(=O)NCC2(N3CCN(C)CC3)CCCCC2)cc1,-2%,1%,7%
O=C(O)c1cc2c(s1)-c1ccccc1OC2,-4%,2%,-7%
O=c1[nH][nH]c(C(F)(F)F)c1C=Nc1ccccc1,-4%,1%,-2%
COc1cccc(/C=N/N2C(=O)C3C4c5ccccc5C(c5ccccc54)C3C2=O)c1OC (stereo not given),-1%,·,3%
CCN1CCN(C(=O)c2ccc3c(c2)N(Cc2ccccc2)C(=O)c2ccccc2S3(=O)=O)CC1,-16%,4%,0.013µM*[quencher]
O=C(NCc1ccc(F)cc1)C1CCCN(c2ncnc3onc(-c4ccc(F)cc4)c23)C1 (stereo not given),-28%,2%,16µM*[quencher]
O=c1oc(=O)c2cc3c(=O)oc(=O)c3cc12,10%[201 µM],·,0%[201 µM]
COc1cc(NC(=O)N2CCC(CN3CCc4ccccc4C3)CC2)cc(OC)c1,4%,-2%,?
COc1ccc(CCNC(=O)c2cc(Nc3ccccc3)nc3ccccc23)cc1OC,-18%,-20%,0.0008µM*[quencher]
Cc1cc(CCC(=O)O)c(C)cc1CCC(=O)O,-2%,-15%,-1%
COC(=O)c1ccc(NC(=O)C(=O)NCCc2csc(-c3ccc(C(F)(F)F)cc3)n2)cc1,-6%,-3%,3%
COc1cccc2c1C(=O)c1c(O)c3c(c(O)c1C2=O)C[C@@](O)(C(=O)CO)C[C@@H]3O[C@H]1C[C@H](N)[C@@H](O)[C@H](C)O1,·,i,·
SMILES,TRb-SRC2 inh,ERG-DNA inh,TexasRed fluor
CC(=O)[C@]1(O)Cc2c(O)c3c(c(O)c2[C@@H](O[C@H]2C[C@H](N)[C@H](O)[C@H](C)O2)C1)C(=O)c1ccccc1C3=O,?,3.2µM*,45µM*[fluorescent]
Oc1ccc2c(c1)OCC1(O)Cc3cc(O)c(O)cc3C21 (stereo not given),?,13µM*,?
COc1ccc(S(=O)(=O)n2nc(-c3ccco3)nc2NCc2ccc(N(C)C)cc2)cc1,-1%,8%,?
Cc1ccc(N=C2NC(=O)/C(=C/C=C/c3ccco3)S2)cc1,?,12%,40µM*[quencher]
CCOC(=O)c1cnc2c(C)cc(C)cc2c1Nc1cccc(C(=O)O)c1,6%,2%,-21%
O=C(O)c1cc2c(s1)-c1ccccc1CC2,-4%,16µM*,0%
COc1ccccc1OCCCn1c(C2CC(=O)N(c3ccc(F)cc3)C2)nc2ccccc21 (stereo not given),-6%,-3%,-1%
COc1ccc(NC(=O)NC(C)(C(F)(F)F)C(F)(F)F)cc1,0%,-4%,1%
COc1ccc(-c2ccc(NS(=O)(=O)c3ccc(F)c(C(F)(F)F)c3)cc2)nn1,-4%,5%,224µM*[quencher]
COc1ccc(COC(=O)N/N=C2/C[C@@H](O)[C@@H](O)[C@@H]3[C@@H]4C(=O)N(C(C)(C)C)C(=O)[C@H]4CC[C@@H]23)cc1,-2%[11.2 µM],·,0%[11.2 µM]
